Experimental data taken from PubChem BioAssay (EPA / NIEHS).
Results filed as inconclusive are left out. The source made the active and inactive calls. How the source made its calls: active means hit-call score of the fitted dose curve at least 0.9, where 1 is the maximum; inconclusive means response in the unintended direction; inactive means score below 0.9.

target: human RAR-related Orphan Receptor gamma (RORg), RORC (gene 6097) (UniProt P51449); experiment: ATG_RORg_TRANS: Attagene TRANS-FACTORIAL HepG2 Assay for human RAR-related Orphan Receptor gamma (RORg) (AID 2283011)
How it was run: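 Readout: reporter transcript induction (RT-PCR, fluorescent primer extension, capillary electrophoresis) after 24 h compound exposure of transiently transfected HepG2 cells carrying a RORg-Gal4 chimera and GAL4-UAS reporters; DMSO served as baseline, with increasing signal fitted.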

Chain of human RAR-related Orphan Receptor gamma (RORg), RORC (gene 6097) (P51449 whole entry, looked up, the tested form may be a part): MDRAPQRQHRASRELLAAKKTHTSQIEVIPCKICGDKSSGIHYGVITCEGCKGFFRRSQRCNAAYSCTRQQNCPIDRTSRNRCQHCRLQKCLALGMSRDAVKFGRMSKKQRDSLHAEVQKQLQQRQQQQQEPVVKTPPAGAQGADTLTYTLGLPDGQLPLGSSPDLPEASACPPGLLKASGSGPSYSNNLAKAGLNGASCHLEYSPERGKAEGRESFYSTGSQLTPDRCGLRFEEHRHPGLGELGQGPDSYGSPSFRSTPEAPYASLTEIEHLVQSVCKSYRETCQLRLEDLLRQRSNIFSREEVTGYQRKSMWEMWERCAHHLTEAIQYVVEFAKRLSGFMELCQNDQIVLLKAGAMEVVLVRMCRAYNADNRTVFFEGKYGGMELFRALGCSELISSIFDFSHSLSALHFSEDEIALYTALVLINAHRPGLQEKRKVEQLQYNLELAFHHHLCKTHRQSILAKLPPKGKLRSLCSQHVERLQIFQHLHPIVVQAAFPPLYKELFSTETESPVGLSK

outcome, inactive:
CC1=C(C)S(=O)(=O)CCS1(=O)=O
Cc1cn([C@H]2C=C[C@@H](CO)O2)c(=O)[nH]c1=O
S=c1[nH]c2ccccc2s1
CC(N)=O
NCCOCCOCCN
O=C(NS(=O)(=O)/C=C/c1cccs1)c1ccc(F)cc1Br
CCCCC(CC)CO (stereo unspecified)
CSc1ccc(Oc2ccc(S(N)(=O)=O)cc2CN(C)C)cc1C
CCCC(=O)O
C/C=C/C=C/C(=O)O
Cn1cnc2c1c(=O)[nH]c(=O)n2C
CC(=O)CC(c1ccccc1)c1c(O)c2ccccc2oc1=O (stereo unspecified)
C=CCc1ccc(OC)c(OC)c1
CS(=O)(=O)c1ccc([C@@H](C[C@H]2CCC(=O)C2)C(=O)Nc2cnccn2)cc1Cl
O=C1O[C@H]([C@H](O)CO)C(O)=C1O
c1ccc2occc2c1
